Several values for one entry are separate records, joined by “and”; a condition that tells them apart may be missing. Equal entries are not always repeated. In all, about 360,000 compounds went through this assay and about 340 (0.094%) were called active. Cut-off read from the data, not from the text of the source: active = inhibition above about 40%; inconclusive = no clear call, values can overlap the other calls; inactive = below that. The full list was thinned out, with actives kept by preference. Some structures have more than one record in an assay (separate samples or runs), and their calls can disagree.
test system: 7,8-diaminopelargonic acid synthase BioA (Mycobacterium tuberculosis); test: M. tuberculosis BioA enzyme inhibitors, primary screen, biochemical, plate reader, single point, HTS (AID 602481); conditions: purified M. tuberculosis BioA enzyme, at 9.99 µM, stronger effect = higher value

Question: Which inhibition does the source give for `Cn1c(=O)c2c(nc(OCc3cccnc3)n2Cc2ccccc2)n(C)c1=O` here?
Answer: 69.8% (active)

Question: How did the inhibition turn out when `CO[C@H](CN(C)S(=O)(=O)c1ccc(Cl)cc1)[C@@H](C)CN(Cc1ccccc1Cl)[C@H](C)CO` was run?
Answer: -0.783% (inactive)

Question: For `C[C@H](O)C#Cc1ccc([C@@H]2[C@@H](CO)N3CCCCN(C(=O)c4ccc(F)cc4)C[C@H]23)cc1`, which inhibition is on record?
Answer: 8.06% (inactive)

Question: `CN1c2ccc(-c3ccccc3)cc2[C@H]2[C@H](CCN2C(=O)Cc2ccccn2)[C@H]1CO` was tested. Which inhibition did it give?
Answer: 50.1% (active)

Question: Which inhibition does the source give for `CC(C)(C)C1CCc2c(sc3nc(SCC(N)=O)nc(N)c23)C1` (configuration not stated) here?
Answer: 7.83% (inactive)

Question: For `CC(C)CC#Cc1cnc2c(c1)C(=O)N([C@@H](C)CO)C[C@H](C)[C@@H](CN(C)Cc1ccccc1C(=O)O)O2`, which inhibition is on record?
Answer: -0.715% (inactive)

Question: How did the inhibition turn out when `O=C(C[C@@H]1C[C@@H]2c3cc(NC(=O)C4CCC4)ccc3O[C@@H]2[C@@H](CO)O1)NCc1ccccc1` was run?
Answer: -1.79% (inactive)

Question: For `C[C@H](CO)N1C[C@H](C)[C@@H](CN(C)C(=O)Nc2ccc3c(c2)OCO3)Oc2ccc(NS(=O)(=O)c3ccc(Cl)cc3)cc2C1=O`, which inhibition is on record?
Answer: 0.544% (inactive)

Question: Which inhibition does the source give for `Cc1noc(C)c1S(=O)(=O)Nc1ccc2c(c1)C(=O)N([C@H](C)CO)C[C@H](C)[C@H](CN(C)C(=O)NC1CCCCC1)OCCCC[C@H](C)O2` here?
Answer: -0.981% (inactive)

Question: Which inhibition does the source give for `CCCN1[C@H](C(=O)N2CCOCC2)[C@@H](CO)[C@@H]2Cn3c(ccc(/C=C/c4ccccc4)c3=O)[C@@H]21` here?
Answer: -3.1% (inactive)

Question: `C=CCn1c(SCc2c(C(=O)OC)sc(N)c2C(=O)OC)nnc1-c1ccc(Cl)cc1` was tested. Which inhibition did it give?
Answer: 51.8% (active)

Question: Which inhibition does the source give for `Cc1ccc(S(=O)(=O)N(C)C[C@@H]2Oc3c(NC(=O)C4CC4)cccc3C(=O)N([C@H](C)CO)C[C@H]2C)cc1` here?
Answer: -0.505% (inactive)

Question: `Cc1ccc(S(=O)(=O)N[C@H]2C=C[C@@H](CC(=O)NCCc3ccncc3)O[C@@H]2CO)cc1` was tested. Which inhibition did it give?
Answer: 2.21% (inactive)

Question: Which inhibition does the source give for `C[C@H](CO)N1C[C@H](C)[C@H](CN(C)CC2CCCC2)Oc2ncc(-c3ccc(F)cc3)cc2C1=O` here?
Answer: -5.25% (inactive)

Question: `O=C(C1CCCC1)N1[C@H](CO)[C@@H]2c3ccccc3N(S(=O)(=O)c3ccccc3)C[C@@H]21` was tested. Which inhibition did it give?
Answer: 6.11% (inactive)

Question: For `CC(C)CC#Cc1ccc2c(c1)O[C@H](CN(C)Cc1ccccc1F)[C@@H](C)CN([C@@H](C)CO)S2(=O)=O`, which inhibition is on record?
Answer: 0.76% (inactive)

Question: Which inhibition does the source give for `CC(C)NC(=O)N1CCCCN2[C@@H](CO)[C@@H](c3ccc(C#C[C@@H](C)O)cc3)[C@@H]2C1` here?
Answer: 2.83% (inactive)

Question: Which inhibition does the source give for `O=C(Nc1ccc2c(c1)OCO2)N[C@H]1CC[C@H](CCNC(=O)C2CCC2)O[C@@H]1CO` here?
Answer: 5.56% (inactive)

Question: With `CC(=O)O[C@]1(C(C)=O)CC[C@H]2[C@@H]3C=C(C)C4=CC(=O)CC[C@]4(C)[C@H]3CC[C@@]21C` as the compound, how does the inhibition read?
Answer: 13.2% (inactive) and 51.3% (active)

Question: With `CC(=O)OCC(=O)C1(O)CCC2C3CC(C)C4=CC(=O)CCC4(C)C3C(O)CC21C` (configuration not stated) as the compound, how does the inhibition read?
Answer: -0.825% (inactive)

Question: Which inhibition does the source give for `CNC(=O)C[C@H]1CC[C@H]2[C@@H](COc3ccc(NS(=O)(=O)c4ccc(F)cc4)cc3C(=O)N2C)O1` here?
Answer: 6.78% (inactive)

Question: For `Cc1n[nH]c(=O)n1-c1ccc(Oc2ccccc2)cc1`, which inhibition is on record?
Answer: -2.98% (inactive)

Question: With `Cc1ccccc1S(=O)(=O)N1[C@H](CO)[C@@H](c2ccc(-c3ccccc3)cc2)[C@@H]1C#N` as the compound, how does the inhibition read?
Answer: -1.28% (inactive)

Question: With `CCCOc1cccc(C(=O)Nc2nnn(CCC)n2)c1` as the compound, how does the inhibition read?
Answer: -3.8% (inactive)

Question: How did the inhibition turn out when `CCCc1cn(CC[C@@H]2CC[C@@H](NC(=O)CCN3CCCCC3)[C@H](CO)O2)nn1` was run?
Answer: -2.51% (inactive)

Question: How did the inhibition turn out when `COCC(=O)Nc1ccc2c(c1)OC[C@@H](C)N(Cc1ccccn1)C[C@H](C)[C@@H](OC)CN(C)C2=O` was run?
Answer: -0.629% (inactive)

Question: Which inhibition does the source give for `C[C@H](CO)N1C[C@H](C)[C@@H](CN(C)CC2CCCCC2)Oc2ccc(NS(=O)(=O)c3cccs3)cc2CC1=O` here?
Answer: 3.51% (inactive)

Question: For `CC(C)(C)[S@@](=O)N1Cc2cc(C(=O)N3CCCCC3)nc(-c3cccc(-c4cccc(C#N)c4)c3)c2[C@H]1CCO`, which inhibition is on record?
Answer: 0.956% (inactive)

Question: Which inhibition does the source give for `COc1ccc(NC(=O)N(C)C[C@H]2OCCCC[C@H](C)Oc3ccc(NC(=O)c4ccncc4)cc3C(=O)N([C@H](C)CO)C[C@@H]2C)cc1` here?
Answer: -0.437% (inactive)

Question: Which inhibition does the source give for `CCCN(C)C[C@@H]1Oc2ncc(C#CC3CC3)cc2C(=O)N([C@H](C)CO)C[C@H]1C` here?
Answer: -2.63% (inactive)

Question: Which inhibition does the source give for `C[C@@H]1CN([C@H](C)CO)C(=O)c2cc(NC(=O)NC3CCCCC3)ccc2O[C@@H](C)CCCCO[C@H]1CN(C)S(C)(=O)=O` here?
Answer: 1.27% (inactive)

Question: For `CO[C@H]1CN(C)C(=O)c2ccc(NC(=O)c3cccc(Oc4ccccc4)c3)cc2OC[C@@H](C)NC[C@H]1C`, which inhibition is on record?
Answer: 2.28% (inactive)

Question: With `COCCNC(=O)C[C@H]1CC[C@@H]2[C@H](COc3ccc(NC(=O)Nc4cccc(F)c4)cc3C(=O)N2C)O1` as the compound, how does the inhibition read?
Answer: 44.7% (active)

Question: `O=C(CSc1nnc(-c2ccncc2)n1C1CCCCC1)Nc1ccccc1` was tested. Which inhibition did it give?
Answer: -0.812% (inactive)

Question: `CO[C@@H](CN(C)S(=O)(=O)c1ccccc1)[C@@H](C)CN(Cc1ccccc1Cl)[C@H](C)CO` was tested. Which inhibition did it give?
Answer: -0.143% (inactive)

Question: With `O=C(C[C@@H]1CC[C@@H]2[C@H](COC[C@@H](O)CN2S(=O)(=O)c2cccc(Cl)c2)O1)N1CCOCC1` as the compound, how does the inhibition read?
Answer: 0.133% (inactive)

Question: With `CC=Cc1ccc2n(c1=O)C[C@@H]1[C@@H](CO)[C@H](C(=O)N3CCc4ccccc4C3)N(C(=O)C3CCC3)[C@H]21` (mixture of isomers) as the compound, how does the inhibition read?
Answer: 0.815% (inactive)

Question: Which inhibition does the source give for `CCNC(=O)C[C@@H]1CC[C@H](NC(=O)C2CCC2)[C@@H](CO)O1` here?
Answer: 0.933% (inactive)

Question: Which inhibition does the source give for `Cc1ccccc1S(=O)(=O)N(C)C[C@@H]1OCc2ccccc2-c2c(n(C)c3ccccc23)C(=O)N([C@H](C)CO)C[C@H]1C` here?
Answer: -1.26% (inactive)

Question: `Cc1ccc(S(=O)(=O)Nc2ccc3c(c2)CC(=O)N([C@@H](C)CO)C[C@H](C)[C@H](CN(C)Cc2ccc(C(=O)Nc4ccccc4N)cc2)O3)cc1` was tested. Which inhibition did it give?
Answer: -1.91% (inactive)

Question: With `CN1c2ccc(-c3ccccc3F)cc2[C@H]2[C@H](CCN2C(=O)Cc2ccccn2)[C@H]1CO` as the compound, how does the inhibition read?
Answer: 6.26% (inactive)

Question: For `CC(C)NC(=O)N(C)C[C@H]1Oc2c(NS(=O)(=O)c3ccc(Cl)cc3)cccc2C(=O)N([C@@H](C)CO)C[C@H]1C`, which inhibition is on record?
Answer: -1.39% (inactive)

Question: Which inhibition does the source give for `Cc1ccc(S(=O)(=O)N(C)C[C@@H]2Oc3c(NC(=O)C4CC4)cccc3C(=O)N([C@H](C)CO)C[C@@H]2C)cc1` here?
Answer: -0.903% (inactive)

Question: With `O=C(CC1CC1)N1[C@@H]2CN(S(=O)(=O)c3ccc(F)cc3)c3ccccc3[C@@H]2[C@@H]1CO` as the compound, how does the inhibition read?
Answer: 3.83% (inactive)

Question: Which inhibition does the source give for `CN1c2ccc(C3=CCCCC3)cc2[C@@H]2[C@@H](CCN2S(=O)(=O)c2ccccc2F)[C@H]1CO` here?
Answer: -2.02% (inactive)

Question: Which inhibition does the source give for `C[C@@H]1CN([C@@H](C)CO)C(=O)c2c(c3ccccc3n2C)-c2ccccc2CO[C@H]1CN(C)Cc1cccc(C(=O)O)c1` here?
Answer: -1.04% (inactive)

Question: With `O=C(NCC1CC1)[C@@H]1[C@@H](CO)[C@@H]2Cn3c(ccc(-c4ccccc4)c3=O)[C@H]1N2Cc1nccs1` as the compound, how does the inhibition read?
Answer: 0.617% (inactive)

Question: Which inhibition does the source give for `Cc1c2cnn(CC(=O)NCc3ccccn3)c(=O)c2c(C)n1Cc1ccc(Cl)cc1` here?
Answer: 86.8% (active)

Question: With `C[C@@H]1CN([C@@H](C)CO)C(=O)c2cc(NC(=O)CCCN(C)C)ccc2O[C@@H](C)CCCCO[C@H]1CN(C)C(=O)Nc1cccc2ccccc12` as the compound, how does the inhibition read?
Answer: -0.656% (inactive)

Question: Which inhibition does the source give for `C[C@H]1CN([C@@H](C)CO)C(=O)CCCn2cc(nn2)CO[C@H]1CN(C)C(=O)Nc1cccc(C(F)(F)F)c1` here?
Answer: -3.91% (inactive)

Question: Which inhibition does the source give for `CO[C@H]1CN(C)C(=O)c2ccc(NS(=O)(=O)c3cn(C)cn3)cc2OC[C@H](C)N(C)C[C@H]1C` here?
Answer: -1.67% (inactive)

Question: With `CCC(=O)Nc1ccc2c(c1)C(=O)N(C)C[C@H](OC)[C@H](C)CN(C(=O)c1ccccn1)[C@@H](C)CO2` as the compound, how does the inhibition read?
Answer: -2.41% (inactive)

Question: `CC(=NNC(=O)c1ccncc1)c1ccc(Cl)c(Cl)c1` was tested. Which inhibition did it give?
Answer: -0.685% (inactive)

Question: Which inhibition does the source give for `O=C(Cn1cc2c(n1)CCCCC2)NCCN1CCOCC1` here?
Answer: 1.9% (inactive)

Question: How did the inhibition turn out when `C[C@@H]1CN([C@H](C)CO)C(=O)Cc2cc(NC(=O)CCCCCC(=O)Nc3ccccc3N)ccc2O[C@H]1CN(C)S(=O)(=O)c1ccc(F)cc1` was run?
Answer: 0.122% (inactive)

Question: Which inhibition does the source give for `COCc1cn(CC[C@H]2CC[C@@H](NC(=O)Nc3ccc(OC)cc3)[C@@H](CO)O2)nn1` here?
Answer: 4.23% (inactive)

Question: How did the inhibition turn out when `CCCNC(=O)N1C[C@H](C)[C@H](OC)CN(C)C(=O)c2cc(NC(=O)CC)ccc2OC[C@H]1C` was run?
Answer: 0.679% (inactive)

Question: Which inhibition does the source give for `Cc1ccc(S(=O)(=O)N(C)C[C@@H]2Oc3ccc(NS(=O)(=O)c4ccc(F)cc4)cc3CC(=O)N([C@@H](C)CO)C[C@H]2C)cc1` here?
Answer: 2.21% (inactive)

Question: How did the inhibition turn out when `C[C@@H]1CN([C@@H](C)CO)C(=O)c2cc(NS(=O)(=O)c3cn(C)cn3)ccc2O[C@@H](C)CCCCO[C@H]1CN(C)S(=O)(=O)c1cccs1` was run?
Answer: 0.052% (inactive)

Question: `CNC(=O)C[C@H]1CC[C@@H]2[C@H](COc3ccc(NC(=O)Nc4cccc(F)c4)cc3C(=O)N2C)O1` was tested. Which inhibition did it give?
Answer: 32% (inactive)

Question: `COc1c(C=O)c(CCN(C)C(=O)c2ccc(F)cc2)cc2c1OCO2` was tested. Which inhibition did it give?
Answer: 48.4% (active)

Question: For `C=CCOc1nc2c(c(=O)n(C)c(=O)n2C)n1Cc1ccc(Cl)cc1Cl`, which inhibition is on record?
Answer: -1.57% (inactive)

Question: For `COc1ccc(S(=O)(=O)N(C)C[C@H]2Oc3c(NS(=O)(=O)c4ccc(F)cc4)cccc3C(=O)N([C@H](C)CO)C[C@H]2C)cc1`, which inhibition is on record?
Answer: -2.2% (inactive)

Question: `COc1cc(-c2n[nH]c(=S)n2Cc2ccccc2)cc(OC)c1OC` was tested. Which inhibition did it give?
Answer: 69.8% (active)

Question: Which inhibition does the source give for `CO[C@@H](CN(C)S(=O)(=O)c1ccc(C)cc1)[C@@H](C)CN([C@@H](C)CO)S(=O)(=O)c1cccc(Cl)c1` here?
Answer: -0.469% (inactive)

Question: `O=C(C[C@H]1C[C@H]2c3cc(NC(=O)Nc4ccc(F)cc4)ccc3O[C@H]2[C@@H](CO)O1)NCC1CC1` was tested. Which inhibition did it give?
Answer: 0.529% (inactive)

Question: `Cc1ccc(S(=O)(=O)N(C)C[C@@H]2Oc3c(NC(=O)NC(C)C)cccc3C(=O)N([C@H](C)CO)C[C@H]2C)cc1` was tested. Which inhibition did it give?
Answer: -1.17% (inactive)
